# In PubChem BioAssay (NCI):
# The panel holds about 83,000 compounds, 20% with a hit somewhere; the sample as a whole holds those more often.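 Cells were grown in 96-well plates and exposed to the test compound at a single concentration for 48 hours; results are reported as percent growth, with values below 10 considered active.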 Values without a mark were called inactive. Activity calls are given as the source filed them.
# Tested on: NCI-H460 lung
# Experiment: NCI-60 one-dose screen, 48 h (100 = growth as untreated, 0 = no growth, -100 = all killed)
# Conditions: 10 µM unless noted
# Experimental: Growth inhibition of the NCI-H460 human Non-Small Cell Lung tumor cell line is measured as a screen for anti-cancer activity. Cells are grown in 96 well plates and exposed to the test compound for 48 hours. Compounds are tested at a single concentration, which is 10^-5 M for most compounds. The reported endpoint is percent growth (GI% or GIPRCNT), where numbers from 0 - 100% represent growth inhibition, and numbers from -100% - 0 represent cell death. For example, a value of 40 represents 60% growth inhibition. A value of 0 means no net growth occurred over the course of the experiment. A value of -40 indicates 40% of cells at the beginning of the experiment died by the end of the experiment. A value of -100 means all cells are dead at the end of the experiment.
# NCI-60 Human Tumor Cell Lines Screen was performed using the standard one-dose NCI protocol, which is described in more detail at https://dtp.cancer.gov/discovery_development/nci-60/default.htm.
# Compounds with GIPRCNT values below 10 were considered active. Activity score was based on GIPRCNT using the following formula: […]
# Score is 0 for GIPRCNT values of 100 or above, 50 for GIPRCNT values of 0, and 100 for GIPRCNT values of -100.
row,SMILES,growth
1,O=C1Nc2ccc(Br)cc2C1=O,102%
2,O=C(c1ccccc1)C(Br)C(Br)c1ccccc1 (stereo not given),103%
3,Cn1c(-c2ccccc2)c(/C=C/C2=[N+](C)c3ccccc3C2(C)C)c2ccccc21,2.46% (active)
4,CCCOS(=O)(=O)c1ccccc1,106%
5,OC(c1cc(-c2ccc(Cl)cc2)nc2c(Cl)cccc12)C1CCCCN1 (stereo not given),-87.4% (active)
6,O=C1C(=O)c2cccnc2-c2ncccc21,-57.3% (active)
7,S=C(S)OCN1CCOCC1,90.3%
8,O=[N+]([O-])c1ccc(C(Br)c2ccc([N+](=O)[O-])cc2)cc1,102%
9,Cc1cc(=O)oc2cc(O)cc(O)c12,99%
10,CC(=O)c1ccc2c(c1)CCc1ccccc1-2,107%
11,CCCCCCCCC(=O)OCCCC(CCC(CCC1CCCO1)OC(=O)CCCCCCCC)OC(=O)CCCCCCCC (stereo not given),111%
12,CC1C(c2ccccc2)OCCN1C(=S)Nc1ccc(S(=O)(=O)N2CCCCC2)cc1 (stereo not given),104%
13,O=C(Cc1nc2cc(Cl)c(Cl)cc2nc1CC(=O)c1cccnc1)c1cccnc1,82.6%
14,Cc1nnc(N/N=C/c2ccc([N+](=O)[O-])o2)[nH]c1=O,11.3%
15,Cc1cc(C(=O)c2ccc(Cl)cc2)ccc1O,106%
16,COc1ccc2c(c1OC)OCC(CN(C)C)C2=O (stereo not given),122%
17,CC(C)=CCCC(C)C1=C(O)C(=O)C(C)=CC1=O (stereo not given),124%
18,CC1(O)CCCCCC1,107%
19,COc1cc(/C=C2\SC(=S)N(/C=C/c3nc4ccccc4[nH]c3=O)C2=O)cc(OC)c1OC,92.1%
20,NNc1ccc(Cl)cc1Cl,97.5%

row,SMILES,growth
1,Cc1cc(C)c(C#N)c(Sc2nc(C)c([N+](=O)[O-])c(C)c2C#N)n1,89.9%
2,CCCN(CCC)C(=O)c1ccc(C)cc1,99.8%
3,O=[N+]([O-])c1ccc2c(c1)Cc1ccccc1-2,99.9%
4,COc1ccc(C(Cn2ccnc2)Sc2ccc(Cl)c(Cl)c2)cc1 (stereo not given),78.2%
5,COC1=CC(=O)c2c(O)c3c(c(O)c2C1=O)CC(C)(O)OC3 (stereo not given),4.74% (active)
6,O=C(/C(Cl)=N/O)c1ccc(-c2ccccc2)cc1,107%
7,Clc1ccc(-n2ncc3c(NCCCN4CCOCC4)ncnc32)cc1,102%
8,Nc1nc2ncc(CNc3ccc(C(=O)NC(CCC(=O)NC(CCC(=O)NC(CCC(=O)NC(CCC(=O)NC(CCC(=O)O)C(=O)O)C(=O)O)C(=O)O)C(=O)O)C(=O)O)cc3)nc2c(=O)[nH]1 (stereo not given),120%
9,O=C(Nc1cccc(C(F)(F)F)c1)Oc1ccc(Cl)c2cccnc12,10.4%
10,Oc1ccc(Cl)cc1Cc1cc(Cl)ccc1O,11.5%
11,O=C1C=CC(=O)N1c1cccc2c1CCCC2,109%
12,O=C1C(=O)c2cc([N+](=O)[O-])ccc2-c2ccccc21,16.4%
13,COc1cc(/C=C/c2ccnc3ccccc23)cc(OC)c1OC,22.4%
14,CN(C)c1ccc(/C=C/c2ccnc3ccccc23)cc1,21.7%
15,Oc1c(Cl)cc(Cl)cc1C=NCC1CCC(CN=Cc2cc(Cl)cc(Cl)c2O)CC1 (stereo not given),108%
16,CCc1cnc2ccccc2c1/C=C/c1ccc(N(C)C)cc1,30.8%
17,O=C1c2ccccc2C(=O)c2c(O)c(Cl)cc(O)c21,100%
18,NC1=C(Br)C(=O)c2ncccc2C1=O,-73.9% (active)
19,O=C1CSC(=S)N1Cc1cccnc1,106%
20,CC(C)(C)c1ccc(CCO)cc1,109%
